From PubChem BioAssay (Tox21)
Records with an inconclusive call do not appear. A call without a number means that no potency is given here. Calls of active or inactive are those of the source. Unless noted, calls follow the shape of the dose curve; as a rule, active = well fitted curve in the direction sought with a large enough effect in the repeat runs; inconclusive = weak or mixed curves; inactive = no such curve, though single readings can be large; an effect the other way counts as inactive or inconclusive.

Experiments:
[1] = qHTS assay to identify small molecule agonists of the RXR signaling pathway - cell viability counter screen (AID 1159529);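 also: HEK 293T cells carrying an RXR-alpha UAS beta-lactamase reporter; series mostly up to about 77 µM; nearly all actives have a fitted effect of over 50% in size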
Summary of the method: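 In this parallel viability measure, GeneBLAzer RXR-alpha HEK 293T cells (2% charcoal-stripped FBS) were given a 5 hr preincubation, treated with compounds 16 hr at 37 C, and read by CellTiter-Glo luminescence.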

[2] = qHTS assay to identify small molecule antagonists of the retinoid acid receptor (RAR) signaling pathway - cell viability counter screen (AID 1159551); also: nearly all actives have a fitted effect of over 35% in size
Summary of the method: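 In this counter screen, the RARE-luciferase line C3RL4 was exposed for 6 h at 37 C and 5% CO2 to compounds with retinol at 1 uM final. Cellular ATP, read by luminescence, served as the viability measure.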

[3] = qHTS assay to identify small molecule agonists of the retinoic acid receptor (RAR) signaling pathway (AID 1159553)
Summary of the method: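 In this cell-based screen, 1,000 C3RL4 cells per well were cultured overnight, dosed with test chemicals in DMSO for 6 hr, and assessed for RARE luciferase luminescence.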

[4] = molecular target: Luciferin 4-monooxygenase (Photinus pyralis) (UniProt P08659); assay: qHTS assay to identify small molecule inhibitors of firefly luciferase (AID 1224835); also: series mostly up to about 120 µM; nearly all actives have a fitted effect of over 25% in size
Summary of the method: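 Quantitative HTS format; KM concentrations of both substrates. Purified P. pyralis FLuc activity quantified from luminescence images.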

[5] = qHTS assay to identify small molecule agonists of the constitutive androstane receptor (CAR) signaling pathway - cell viability counter screen (AID 1224836); also: series mostly up to about 92 µM; nearly all actives have a fitted effect of over 45% in size
Summary of the method: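 Using CellTiter-Fluor, viability of HepG2 cells harbouring hCAR and CYP2B6-2.2kb was measured following 23 h incubation with a 15-concentration compound series plus PK11195 (0.75 uM final).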

[6] = qHTS assay to identify small molecule antagonists of the constitutive androstane receptor (CAR) signaling pathway - cell viability counter screen (AID 1224837); also: series mostly up to about 92 µM; nearly all actives have a fitted effect of over 45% in size
Summary of the method: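 CITCO at 50 nM final was added alongside compounds (15 concentrations) to double-stable hCAR/CYP2B6-2.2kb HepG2 cells. Following 23 hr at 37 C, cell viability was quantified by CellTiter-Fluor fluorescence intensity.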

[7] = molecular target: Nuclear receptor subfamily 1 group I member 3 (Homo sapiens) (UniProt Q14994); assay: qHTS assay to identify small molecule antagonists of the constitutive androstane receptor (CAR) signaling pathway (AID 1224838); also: nearly all actives have a fitted effect of over 40% in size
Summary of the method: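 Inhibition of CITCO-driven (50 nM final) CYP2B6 reporter expression is measured in HepG2 cells stably carrying hCAR. Fifteen compound concentrations are applied for 24 h at 37 C, followed by luciferase luminescence.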

[8] = qHTS assay to identify small molecule antagonists of the estrogen related receptor signaling pathway with the pleiotropic PPARgamma coactivator (PGC) from Tox21 10K library - cell viability counter screen (AID 1224840; active = well fitted cell-killing curve with a large enough effect in the repeat runs, not every such curve was filed as active; also: nearly all actives have a fitted effect of over 40% in size)
Summary of the method: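 Readout: fluorescence intensity from CellTiter-Fluor after 30 min at 37 C/5% CO2. Preceded by 17.5 h treatment of PGC/ERR cells with DMSO-dissolved compounds, added 6 h post-seeding.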

[9] = qHTS assay to identify small molecule antagonists of the estrogen related receptor signaling pathway with the pleiotropic PPARgamma coactivator (PGC) from Tox21 10K library (AID 1224841; call rule not given here; also: series mostly up to about 92 µM; actives are mostly falling curves and most rising ones were filed inactive; nearly all actives have a fitted effect of over 50% in size)
Summary of the method: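 One-Glo luminescence, measured after half an hour at room temperature, quantified reporter output of PGC/ERR cells. These had been plated at 2,000 per well, incubated 6 h, dosed with compounds in DMSO, then kept 18 h at 37 C.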

[10] = qHTS assay to identify small molecule agonists of the estrogen related receptor signaling pathway with the pleiotropic PPARgamma coactivator (PGC) from Tox21 10K library (AID 1224842); also: nearly all actives have a fitted effect of over 15% in size
Summary of the method: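 PGC/ERR reporter cells (NTP line) were seeded 2,000 per well, rested 6 h at 37 C/5% CO2, then pin-dosed with compounds in DMSO for 18 h at 37 C; luciferase read by One-Glo luminescence after 30 min at room temperature.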

[11] = molecular target: Thyrotropin receptor (Homo sapiens) (UniProt P16473); assay: qHTS assay to identify small molecule agonists of the thyroid stimulating hormone receptor (TSHR) signaling pathway (AID 1224843; calls by dose curve; also: nearly all actives have a fitted effect of over 45% in size)
Summary of the method: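 Using 15 concentrations per compound in triplicate, cAMP production was monitored in TSHR-HEK293 cells after 30 min compound incubation at RT; HTRF reagents followed, with fluorescence intensity recorded after 1 h.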

[12] = qHTS assay to identify small molecule agonists of the hypoxia (HIF-1) signaling pathway - cell viability counter screen (AID 1224844; calls by dose curve; also: nearly all actives have a fitted effect of over 50% in size)
Summary of the method: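 In this counter screen, HRE-bla ME-180 cell viability after 17 hrs of compound exposure at 37C was read by CellTiter-Glo luminescence, multiplexed with the beta-lactamase reporter measurement.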

[13] = qHTS assay to identify small molecule antagonists of the estrogen related receptor (ERR) signaling pathway from Tox21 library - cell viability counter screen (AID 1224834); also: nearly all actives have a fitted effect of over 30% in size
Summary of the method: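 Counter screen run in ERR cells (2,000 cells/well): cells pre-incubated 6 h, then treated with compounds for 17.5 h at 37 C. Fluorescence was read 30 min after CellTiter-Fluor addition.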

[14] = molecular target: Nuclear receptor subfamily 1 group I member 3 (Homo sapiens) (UniProt Q14994); assay: qHTS assay to identify small molecule agonists of the constitutive androstane receptor (CAR) signaling pathway (AID 1224839); also: nearly all actives have a fitted effect of over 15% in size; also: potency is read from the fitted curve at half-maximal effect
Summary of the method: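 Double-stable HepG2 cells (hCAR, CYP2B6-2.2kb) seeded 4 h before compound addition. Exposure 24 h with 0.75 uM PK11195 final. Luciferase detected by ONE-Glo.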

[15] = qHTS assay to identify small molecule antagonists of the retinoic acid receptor (RAR) signaling pathway (AID 1159552; also: nearly all actives have a fitted effect of over 50% in size)
Summary of the method: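 C3RL4 RARE-luc cells, overnight plating; retinol 1 uM final added right after compound; 6 hr 37 C; luciferase read at 30 min RT.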

Thyrotropin receptor (Homo sapiens), sequence (P16473 whole entry, looked up): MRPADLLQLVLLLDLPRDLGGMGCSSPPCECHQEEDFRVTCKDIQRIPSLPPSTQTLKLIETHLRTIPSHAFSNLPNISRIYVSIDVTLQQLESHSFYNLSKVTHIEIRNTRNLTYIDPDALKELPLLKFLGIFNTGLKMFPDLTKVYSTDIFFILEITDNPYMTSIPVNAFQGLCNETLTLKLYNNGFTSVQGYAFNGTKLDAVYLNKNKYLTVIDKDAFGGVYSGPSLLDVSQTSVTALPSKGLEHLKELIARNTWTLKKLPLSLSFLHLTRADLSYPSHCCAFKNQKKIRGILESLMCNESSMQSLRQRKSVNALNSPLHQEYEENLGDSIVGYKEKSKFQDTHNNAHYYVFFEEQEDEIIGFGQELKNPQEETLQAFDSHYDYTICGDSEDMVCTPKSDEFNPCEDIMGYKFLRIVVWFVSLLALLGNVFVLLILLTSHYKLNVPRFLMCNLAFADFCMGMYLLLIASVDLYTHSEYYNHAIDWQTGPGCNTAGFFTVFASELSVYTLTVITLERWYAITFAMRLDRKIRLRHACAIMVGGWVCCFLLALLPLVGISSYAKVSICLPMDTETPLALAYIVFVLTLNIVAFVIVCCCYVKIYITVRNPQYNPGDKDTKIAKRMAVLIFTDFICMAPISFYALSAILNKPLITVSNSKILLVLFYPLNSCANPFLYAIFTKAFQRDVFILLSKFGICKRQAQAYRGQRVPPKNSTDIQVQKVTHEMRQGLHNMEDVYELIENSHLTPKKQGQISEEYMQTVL
Nuclear receptor subfamily 1 group I member 3 (Homo sapiens), sequence (Q14994 whole entry, looked up): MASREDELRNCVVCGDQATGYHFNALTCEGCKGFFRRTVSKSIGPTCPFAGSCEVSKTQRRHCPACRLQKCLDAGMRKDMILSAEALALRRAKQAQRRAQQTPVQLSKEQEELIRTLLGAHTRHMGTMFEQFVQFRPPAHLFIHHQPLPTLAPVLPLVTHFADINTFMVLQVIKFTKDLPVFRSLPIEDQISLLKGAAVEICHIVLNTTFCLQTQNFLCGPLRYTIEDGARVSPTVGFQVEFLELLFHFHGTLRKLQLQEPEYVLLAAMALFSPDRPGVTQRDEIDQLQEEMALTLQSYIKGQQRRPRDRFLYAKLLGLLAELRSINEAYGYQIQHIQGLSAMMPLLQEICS
Luciferin 4-monooxygenase (Photinus pyralis), sequence (P08659 whole entry, looked up): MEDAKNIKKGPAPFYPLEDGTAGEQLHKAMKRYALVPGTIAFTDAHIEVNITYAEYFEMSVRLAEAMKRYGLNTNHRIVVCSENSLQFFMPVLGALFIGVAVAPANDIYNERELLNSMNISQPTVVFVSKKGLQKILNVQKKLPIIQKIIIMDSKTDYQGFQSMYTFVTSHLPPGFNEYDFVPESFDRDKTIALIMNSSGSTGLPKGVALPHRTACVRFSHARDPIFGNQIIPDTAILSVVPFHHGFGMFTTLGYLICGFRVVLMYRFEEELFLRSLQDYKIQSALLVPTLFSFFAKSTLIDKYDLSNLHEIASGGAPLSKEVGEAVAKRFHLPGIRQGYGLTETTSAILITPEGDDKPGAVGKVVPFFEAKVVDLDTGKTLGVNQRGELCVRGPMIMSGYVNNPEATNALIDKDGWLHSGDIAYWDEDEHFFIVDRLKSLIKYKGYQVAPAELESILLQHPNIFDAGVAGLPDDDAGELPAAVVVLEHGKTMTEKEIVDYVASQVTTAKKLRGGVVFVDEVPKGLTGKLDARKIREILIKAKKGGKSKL

Structure (SMILES)	Potency [1]	Potency [2]	Potency [3]	Potency [4]	Potency [5]	Potency [6]	Potency [7]	Potency [8]	Potency [9]	Potency [10]	Potency [11]	Potency [12]	Potency [13]	Potency [14]	Potency [15]
C#CCOC(=O)/C=C(C)/C=C/CC(C)CCCC(C)C (stereo not drawn)	inactive	inactive	inactive	inactive	inactive	inactive	inactive	inactive	inactive	inactive	inactive	inactive			
C[N+]1(C)CCCCC1	inactive	inactive	inactive	inactive	inactive	inactive		inactive			inactive	inactive	inactive	inactive	
c1cncc([C@@H]2CCCCN2)c1	inactive	inactive		inactive	inactive		inactive	inactive				inactive		inactive	inactive
CCOC(=O)C(SP(=S)(OC)OC)c1ccccc1 (stereo not drawn)	inactive	inactive		inactive	inactive		inactive	inactive	inactive	inactive	inactive	inactive	inactive	30.6 µM (active)	inactive
COC[C@@H](NC(C)=O)C(=O)NCc1ccccc1	inactive	inactive	inactive			inactive		inactive	inactive	inactive	inactive	inactive			inactive
CCOC(=O)C(Cl)Cc1cc(-n2nc(C)n(C(F)F)c2=O)c(F)cc1Cl (stereo not drawn)	inactive	inactive	inactive	inactive	inactive	inactive	inactive					inactive			
